This note sets out measurements from PubChem BioAssay AID588473 (Sanford-Burnham Center for Chemical Genomics, 2011).

In all, about 350,000 compounds went through this assay and about 1,600 (0.46%) were called active.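 Rule for the calls: active = activation of at least 50%, plus an integration ratio under a set limit after plate pattern correction; inactive = the rest.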 The sample as a whole holds a higher share of actives than the screen did.

For this assay, the system named is CRF-binding protein / CRF receptor 2 complex (human). Nature of the assay: activators of CRF-R2 with CRF-BP – cell-based, HEK293, calcium dye fluorescence, uHTS, primary screen (AID 588473).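 Note: plate controls were neutral control wells without compound for no effect and CRF at EC100 for full effect.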 The note with it: calcium dye fluorescence (FLIPR), at 13.2 µM, hits give high values, percent of saturating CRF peptide response.
Regarding `CCOc1ccc(NCCC(=O)c2ccc3c(c2)OCO3)cc1`, the activation is -0.43% (inactive).
In the case of `N#Cc1c(C(F)(F)F)cc(-c2ccc(Cl)cc2)nc1SCC(=O)O`, the activation was 0.45% (inactive).
Regarding `C=CCC1=C/C(=C\c2c(N)n3nc(CC(=O)N4CCOCC4)sc3nc2=O)C=C(OC)C1=O`, the activation was 83.2% (active).
Under `COc1cccc(CNS(=O)(=O)c2ccc3c(c2)N(C(C)=O)CCS3)c1` stands 1.61% (inactive); under `Cc1c(NC(=O)c2coc(=O)c(Br)c2)c(=O)n(-c2ccccc2)n1C`, -1.21% (inactive); under `CC1CC1C(=O)OCC(=O)Nc1cccc(F)c1` (stereo unspecified), 1.09% (inactive).
Under `NC(N)=Nc1nc2ccc(Br)cc2c(=O)[nH]1` stands -1.35% (inactive); under `CC1Cc2nc(SCC(=O)Nc3ccccc3F)n(C)c(=O)c2S1` (stereo unspecified), -2.32% (inactive); under `O=C(CCc1ccccc1)NNC(=O)COc1ccc(Cl)cc1`, -0.46% (inactive).
Turning to `CC1=C/C(=N\S(=O)(=O)c2ccccc2)C(C(C)C)=CC1=O`, the activation is 81.3% (active).
As to `C/C(CC(=O)NC(C)(C)C)=N\NC(=O)c1ccco1`, the activation was -2.93% (inactive).
With `Cc1cccc(CN2CCN(Cc3cnn(-c4ccccc4F)c3)CC2CCO)n1` (stereo unspecified), the activation was -2.69% (inactive).
Turning to `CCOC(=O)CSC1=N/C(=C/c2ccc(-n3cncn3)cc2)C(=O)N1C(C)=O`, the activation is 1.8% (inactive).
Take `CC(=O)Nc1ccc(C(=O)NNC(=O)CCCCC(=O)NNC(=O)c2ccc(NC(C)=O)cc2)cc1`: the activation is -1.83% (inactive).
`COc1ccc(C)cc1NC(=O)CSc1nnc(CC(=O)Nc2ccccc2F)n1C`: the activation was 3.27% (inactive).
Under `CCN(C(=O)Cc1nc(N)n[nH]1)C1(C(=O)Nc2ccccc2)CCCCC1` stands 1.43% (inactive); under `CCCCCCCCNS(=O)(=O)CCNC1CCCCC1`, -0.59% (inactive).
With `C=C(C)CSc1nc(N)c2c3c(sc2n1)CCC3` the figure was 155% (active); with `COc1ccc(NC(C(=O)Nc2cccc(C(C)=O)c2)c2ccccc2)cc1` (stereo unspecified), -0.34% (inactive).
Under `COc1ccc(C(=O)NNC(=S)NC(=O)c2ccccc2)cc1` stands 123% (active); under `Cc1cc(NS(=O)(=O)c2ccc(NC(=O)c3cccc(OC(F)F)c3)cc2)nc(C)n1`, 73.2% (active).
With `Cc1cc(C)c(S(=O)(=O)NCC(c2ccc3c(c2)OCO3)N2CCOCC2)c(C)c1` (stereo unspecified), the activation was -1.15% (inactive).
Under `CCCCN1CCNC1=S` stands -0.03% (inactive); under `Cc1nn(CC#N)c(=O)n1N(C)c1ncc(C(F)(F)F)cc1Cl`, 1.06% (inactive); under `CC(NC(=O)Nc1ccccc1)c1ccccc1` (stereo unspecified), -0.98% (inactive).
Under `Cc1cnc(C(=O)Oc2cccc(Cl)c2Cl)cn1` stands -0.24% (inactive); under `Cc1ccc(C(=O)N/C(=C/c2ccco2)C(=O)NCCc2c[nH]c3ccccc23)cc1C`, -0.5% (inactive); under `Cc1ccc(-n2[nH]c(C)c(/C=N/N3C(=O)c4cccc5cccc(c45)C3=O)c2=O)cc1`, 113% (active).
With `COc1cc(-c2nnc(NC(=O)CS(=O)(=O)c3ccc(Cl)cc3)o2)cc(OC)c1OC` the figure was 3.74% (inactive); with `Cc1cc(Cl)ccc1C(=O)C1CCCN(C(=O)c2ccc3c(c2)OCO3)C1` (stereo unspecified), -0.83% (inactive).
Turning to `CCO[C@H]1OC(C(=O)N2CCN(Cc3ccccc3)CC2)=C[C@@H](c2cn(C(C)=O)c3ccccc23)[C@@H]1CCCO`, the activation is -0.99% (inactive).
With `CCOC(=O)c1ccc(N/C(=N/S(=O)(=O)c2ccccc2)c2ccccc2)cc1`, the activation is -1.91% (inactive).
With `O=C(/C=C(O)/C=C/c1ccc(O)cc1)/C=C/c1ccc(O)cc1` the figure was 123% (active).
As for `O=C(Nc1cccc(Cl)c1)Nc1ccccc1NS(=O)(=O)c1cccs1`, the activation was 38.9% (inactive).
Regarding `CCCS(=O)(=O)N1CCCC(C(=O)NCCN2CCCCC2C)C1` (stereo unspecified), the activation is 2.69% (inactive).
Under `CC1(C)SC2c3ccccc3C(=O)N2[C@@H]1C(=O)NCc1ccco1` (stereo partly specified) stands -0.83% (inactive); under `O=C(NNC(=S)Nc1ccc(Br)cc1Cl)c1ccco1`, -1.64% (inactive).
Regarding `CCCCCC(=O)NC(=S)NNC(=O)c1ccc([N+](=O)[O-])cc1`, the activation was 96.3% (active).
With `CCOC(=O)C1=C(N)N2C(=O)C(C)SC2=C(C(=O)OCC)C1c1cc(OC)c(OC)c(OC)c1` (stereo unspecified) the figure was -0.18% (inactive); with `Cn1cccc1/C=C1\SC(=S)N(NC(=O)c2ccc(Cl)cc2)C1=O`, 0.66% (inactive).
Under `COC(=O)c1c(CCl)noc1C(=O)NC(C)C` stands 0.17% (inactive); under `COc1cccc2cc(S(=O)(=O)c3ccc(C)cc3)/c(=N/NS(=O)(=O)c3ccc(C)cc3)oc12`, 2.38% (inactive).
For the compound `Cc1ccc(C(=O)COC(=O)CCCC(=O)NC2CCCCC2)cc1[N+](=O)[O-]`, the activation is 1.32% (inactive).
`COc1cccc(/C=C2\SC(=S)N(CCCC(=O)N3CCOCC3)C2=O)c1`: the activation is 2.11% (inactive).
For the compound `CCC(=O)c1cc(F)ccc1OCC(=O)Nc1ccc2c(c1)OCCO2`, the activation was 0.29% (inactive).
Under `COc1cc(OC)c(-n2cc(-c3ccc(Cl)cc3)[nH]c2=O)cc1Cl` stands 180% (active).
Consider `Cc1nn(C(C)(C)C)c(OC(=O)CC(C)C)c1S(=O)(=O)c1ccccc1`, for which the activation was 4.7% (inactive).
With `COc1ccc([N+](=O)[O-])cc1NC(=O)CC1SC(=Nc2cccc(C)c2C)N(/N=C(\C)c2ccc(C)cc2)C1=O` (stereo unspecified) the figure was -0.05% (inactive); with `Cc1ccc(C)c(NC(=O)COC(=O)Cn2c(C)csc2=O)c1`, 1.31% (inactive); with `O=C(Nc1cccc(F)c1)c1coc(=O)c(Br)c1`, 67% (active).
Regarding `CCOc1cc(/C=C(\C#N)c2nc(-c3cccs3)c(NC(C)=O)s2)ccc1O`, the activation is 222% (active).
For the compound `N#C/C(=C\C1=C(N2CCOCC2)C(=C\c2ccccc2)/CC1)C(=O)Nc1ccccc1F`, the activation was 10.9% (inactive).
With `CCNC(=S)N1CCN(S(=O)(=O)c2ccc(Cl)s2)CC1` the figure was 3.39% (inactive).
With `COc1cc(/C=C2\CCCc3c2nc2ccccc2c3C(=O)O)cc(Cl)c1O`, the activation was 0.27% (inactive).
With `COC(=O)c1cc(NC(=O)c2nn(C)c(=O)c3ccccc23)cc(C(=O)OC)c1` the figure was -0.23% (inactive); with `Cc1nn(C)cc1N1C(=O)c2cccc3c(N)ccc(c23)C1=O`, 200% (active); with `CCOc1ccc2nc(C(=O)N3CCCC(C)C3)sc2c1` (stereo unspecified), 0.48% (inactive).
`COc1ccc(N(CC(=O)Nc2ccc(F)c(F)c2)S(=O)(=O)c2c(C)[nH]c(=O)[nH]c2=O)cc1`: the activation was -1.2% (inactive).
With `O=C(NC(Nc1nc2ccc([N+](=O)[O-])cc2s1)(C(F)(F)F)C(F)(F)F)c1ccccc1` the figure was 69.9% (active); with `CCn1c(=O)c2ccccc2n(CC(=O)N2CCCc3ccccc32)c1=O`, 0.82% (inactive); with `COc1cccc2cc(C(N)=O)/c(=N\NC(=O)c3ccccc3)oc12`, -2.1% (inactive).
